Screening results: PubChem, Broad Institute
The sample as a whole holds a higher share of hits than the screen did.
T cruzi growth: T. cruzi intracellular proliferation inhibitors, primary screen, cell-based, beta-gal Tulahuen parasites, NIH3T3 host, luminescence; T. cruzi beta-gal in NIH3T3, GalScreen luminescence, 90 h; inhibition, % at 8.34 µM; AID 624255, 2012; 77,000 tested, 5.9% active;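 active = mean inhibition above about 93%, with at least 55% of replicates each passing it, limit read from the data, passing the limit was not always enough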
C diff HTS: C. difficile growth inhibitors, primary screen, HTS | Clostridium difficile clinical isolate growth, OD600, 24 h; stronger effect = lower value | growth activity, negative = inhibition, % at 16 µg/mL (by protocol) | 86,000 tested, 0.25% active;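 active = mean growth activity at or below -80% and every replicate also at or below -80%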
Hits are given with their value; i = inactive; nt = no result given; ! = repeats disagree.

SMILES	T cruzi growth	C diff HTS
CN(C)c1ccc2c(c1)[C@@H]1C[C@@H](CC(=O)NCc3ccc(Oc4ccccc4)cc3)O[C@@H](CO)[C@@H]1O2	127	i
COc1ccccc1NC(=O)N1CCCCN2[C@@H](CO)[C@@H](c3ccc(-c4cccc(C)c4)cc3)[C@@H]2C1	i	-80
C[C@@H]1CCCCO[C@@H](CN(C)C(=O)Nc2ccc(C(F)(F)F)cc2)[C@H](C)CN([C@@H](C)CO)C(=O)c2cc(NC(=O)Nc3ccc4c(c3)OCO4)ccc2O1	112	i
C[C@@H]1CN([C@@H](C)CO)C(=O)c2cccc(NC(=O)c3nc4ccccc4s3)c2O[C@H]1CN(C)Cc1ccc(C(=O)Nc2ccccc2N)cc1	104	nt
C[C@@H]1CN([C@@H](C)CO)C(=O)c2cc(NC(=O)NC3CCCCC3)ccc2O[C@@H]1CN(C)Cc1ccc(C(=O)O)cc1	nt	i
Cc1ccc(S(=O)(=O)N(C)C[C@H]2OCCCC[C@H](C)Oc3ccc(NS(=O)(=O)c4ccc(F)cc4)cc3C(=O)N([C@@H](C)CO)C[C@H]2C)cc1	115	i
Cc1ccccc1-c1ccc(C2[C@@H]3CN(Cc4ccc5c(c4)OCO5)C[C@H]2N3)cc1 (stereo not given in full)	nt	-94
C[C@@H]1CN([C@@H](C)CO)C(=O)c2cccc(NC(=O)Nc3ccc4c(c3)OCO4)c2O[C@@H]1CN(C)Cc1ccc(-c2ccccc2)cc1	i	-96
O=C(Nc1cccc(F)c1)N1CCCCN2[C@@H](CO)[C@@H](c3ccc(-c4ccccc4F)cc3)[C@@H]2C1	i	-98
CC(C)NC(=O)Nc1ccc2c(c1)C(=O)N([C@H](C)CO)C[C@H](C)[C@H](CN(C)S(C)(=O)=O)OCCCC[C@@H](C)O2	i	nt
Cc1ccc(-c2ccc([C@@H]3[C@H](CO)N4CCCCN(C(=O)Nc5cccc(F)c5)C[C@@H]34)cc2)cc1	i	-98
Cc1noc(C)c1S(=O)(=O)Nc1ccc2c(c1)C(=O)N([C@H](C)CO)C[C@H](C)[C@H](CN(C)C)OCCCC[C@H](C)O2	i	i
CN(C)c1ccc2c(c1)[C@H]1C[C@H](CC(=O)N3CCc4ccccc4C3)O[C@@H](CO)[C@H]1O2	i	i
Cc1ccc(S(=O)(=O)Nc2ccc3c(c2)C(=O)N([C@H](C)CO)C[C@H](C)[C@H](CN(C)C(=O)Nc2ccc4c(c2)OCO4)O3)cc1	i	nt
CN1C[C@H]2[C@@H](c3ccccc31)[C@H](CO)N2C(=O)CN1CCOCC1	i	i
C[C@H]1CCCCO[C@@H](CN(C)Cc2ccncc2)[C@@H](C)CN([C@@H](C)CO)C(=O)c2cc(NC(=O)Nc3cccc4ccccc34)ccc2O1	99	i
CN1C(=O)c2cc(NC(=O)Cc3cccs3)ccc2OC[C@H]2O[C@@H](CC(=O)N[C@H]3CCN(Cc4ccccc4)C3)CC[C@H]21	i	i
O=C(NC1CCCCC1)N1CC(=O)N2[C@H](CO)[C@@H](c3ccc(-c4cccc(F)c4)cc3)[C@@H]2C1	nt	i
C[C@@H]1CCCCO[C@@H](CN(C)C(=O)Nc2ccccc2)[C@H](C)CN([C@@H](C)CO)C(=O)c2cc(NC(=O)NC3CCCCC3)ccc2O1	i	nt
CCC(=O)N(C)C[C@@H]1Oc2cc(-c3cccc(F)c3)ccc2S(=O)(=O)N([C@H](C)CO)C[C@@H]1C	i	i
COc1ccc2c3c(n(C)c2c1)[C@@H](CO)N(Cc1ccccc1F)CC31CN(C(=O)C2CCOCC2)C1	nt	i
C[C@H]1CN([C@@H](C)CO)S(=O)(=O)c2ccc(-c3cccc(F)c3)cc2O[C@@H]1CN(C)S(C)(=O)=O	i	nt
C[C@@H]1CN([C@@H](C)CO)C(=O)c2cccc(NC(=O)c3cnccn3)c2O[C@@H]1CN(C)S(=O)(=O)c1ccc(Cl)cc1	i	i
C[C@@H]1CN([C@H](C)CO)C(=O)c2cc(C#CCc3ccccc3)cnc2O[C@H]1CN(C)Cc1cccc(C(=O)O)c1	i	i
CCNC(=O)C[C@@H]1CC[C@@H]2[C@H](COC[C@@H](O)CN2C(=O)Nc2ccc(C(F)(F)F)cc2)O1	i	-94!
SMILES	T cruzi growth	C diff HTS
C[C@H]1CCCCO[C@@H](CN(C)C(=O)Nc2ccccc2)[C@@H](C)CN([C@@H](C)CO)C(=O)c2cc(NC(=O)Cc3ccccc3)ccc2O1	i	nt
CN1C(=O)c2cc(NC(=O)c3cccc(F)c3)ccc2OC[C@H]2O[C@@H](CC(=O)NCC3CCCCC3)CC[C@H]21	i	i
O=C(C[C@H]1C[C@H]2c3cc(NC(=O)NC4CCCC4)ccc3O[C@H]2[C@H](CO)O1)NCC1CC1	i	i
COc1ccc(CNC(=O)C[C@H]2C[C@@H]3c4cc(NC(=O)NC5CCCC5)ccc4O[C@@H]3[C@@H](CO)O2)cc1	i	i
CCNC(=O)C[C@@H]1CC[C@H]2[C@@H](COC[C@H](O)CN2C(=O)Nc2ccc(C(F)(F)F)cc2)O1	i	i
CN1C(=O)c2cc(NC(=O)c3ccc(F)c(F)c3)ccc2OC[C@H]2O[C@H](CC(=O)N[C@@H]3CCN(Cc4ccccc4)C3)CC[C@H]21	i	i
C[C@@H]1CN([C@H](C)CO)C(=O)c2cc(C3=CCCC3)cnc2O[C@H]1CN(C)Cc1ccc(C(=O)O)cc1	i	i
Cc1noc(C)c1NC(=O)N(C)C[C@@H]1OCCCC[C@@H](C)Oc2ccc(NC(=O)c3ccccc3)cc2C(=O)N([C@H](C)CO)C[C@@H]1C	i	nt
CN(C)c1ccc2c(c1)[C@@H]1C[C@H](CC(=O)N3CCc4ccccc4C3)O[C@@H](CO)[C@@H]1O2	101	i
OC[C@@H]1[C@@H](c2ccc(-c3ccccc3)cc2)[C@H]2CN(Cc3cncnc3)CCCCN12	i	i
Cc1ccccc1-c1ccc([C@H]2[C@@H](CO)N3CCCCN(C(=O)Nc4cccc(F)c4)C[C@H]23)cc1	i	-98
O=C(C[C@H]1CC[C@@H]2[C@H](COC[C@H](O)CN2C(=O)Nc2ccc(C(F)(F)F)cc2)O1)NC1Cc2ccccc2C1	i	-100!
CCCNC(=O)[C@H]1[C@H](CO)[C@H]2Cn3c(cccc3=O)[C@@H]1N2CCC(F)(F)F	i	i
COc1ccccc1S(=O)(=O)N1CC[C@@H]2[C@@H](CO)N(C)c3ccc(-c4ccc(F)cc4)cc3[C@@H]21	i	i
Cc1ccc(S(=O)(=O)Nc2ccc3c(c2)C(=O)N([C@H](C)CO)C[C@@H](C)[C@H](CN(C)S(=O)(=O)c2cccs2)OCCCC[C@H](C)O3)cc1	nt	i
C[C@H]1CN([C@@H](C)CO)S(=O)(=O)c2ccc(Br)cc2O[C@H]1CN(C)Cc1ccccc1	i	i
COc1ccc(CN(C)C[C@@H]2OCCCC[C@H](C)Oc3ccc(NC(=O)Nc4ccc(C(F)(F)F)cc4)cc3C(=O)N([C@H](C)CO)C[C@H]2C)cc1	i	-96
C/C=C/c1cnc2c(c1)C(=O)N([C@H](C)CO)C[C@H](C)[C@@H](CN(C)S(=O)(=O)c1ccc(C)cc1)O2	i	i
COc1cccc(CN2C[C@@H]3N[C@H](C2)C3c2ccc(-c3ccccc3OC)cc2)c1 (stereo not given in full)	nt	-97!
Fc1ccccc1-c1ccc(C2[C@@H]3CN(Cc4ccccc4)C[C@H]2N3)cc1 (stereo not given in full)	nt	-98
